Assay results: PubChem BioAssay (NCATS)
Records with an inconclusive call do not appear. A number with no mark means an inactive call. Activity calls are given as the source filed them. The call rests on the fitted dose curve.

Biological target: Thyroid hormone receptor beta (Homo sapiens) (UniProt P10828)
Assay: qHTS assay for small molecule agonists of thyroid hormone receptor beta signaling (AID 588545)
Conditions: TR-UAS-bla GripTite HEK 293, beta-lactamase ratio, agonist mode, 18 h, percent of T3 response, DMSO as zero; series mostly up to 76.7 µM; activation: at the top concentration
Excerpt: NIH Chemical Genomics Center [NCGC]
U.S. Environmental Protection Agency [EPA]
National Institutes of Environmental Health Sciences [NIEHS]
National Toxicology Program [NTP]
Thyroid hormone receptor (TR) belongs to nuclear hormone receptor superfamily. There are two subtypes for TR: TR-alpha and TR-beta. TR-beta plays a major role in regulating plasma cholesterol levels and it mediates the biological activities of thyroid hormone. Screening environmental chemicals on TR-beta signaling will provide important information for the mechanism of compound action.
NCGC Assay Protocol Summary
Using a beta-lactamase reporter-gene under control of the TR response element, a cell-based assay [GeneBLAzer TR-UAS-bla-GripTite assay developed by Invitrogen] was used to measure TR-beta signaling in agonist mode. TR-UAS-bla-GripTite HEK 293 cells were used with assay medium containing 2% charcoal/dextran FBS, 0.1 mM NEAA and 1 mM sodium pyruvate. The assay was performed in clear bottom black Greiner 1536-well plates. T3 was used as a positive control in the screen. Library compounds were measured for their ability to stimulate the reporter gene activity. Compounds were screened in a titration series in 1536-well format. The fluorescence intensity (405 nm excitation, 460/530 nm emission) was measured using an EnVision plate reader. Data was normalized relative to T3 control (10 nM, 100%), and DMSO only wells (basal, 0%). Concentration-response titration points for each compound were fitted to the Hill equation yielding concentrations of half-maximal stimulation (EC50) and maximal response (efficacy) values.
qHTS protocol for TR-beta beta-lactamase assay in agonist mode
[Step] [Parameter] [Value] [Description]
1. Reagent; 6 uL; 2500 cells/well
2. Incubation; 37 C for 4 hrs
- Dose response; start 3.8 uM, 1:3 dilutions, duplicates in first column
- Two columns of each 10 and 0.4 nM (finals) concentrations.
5. Incubation; 37 C for 18 hrs
6. Detection reagent; 1 uL of CCF4-dye
7. Incubation; RT for 2 hrs
8. Detection; Fluorescence; Envision plate reader

Sequence of Thyroid hormone receptor beta (Homo sapiens) (P10828 whole entry, looked up): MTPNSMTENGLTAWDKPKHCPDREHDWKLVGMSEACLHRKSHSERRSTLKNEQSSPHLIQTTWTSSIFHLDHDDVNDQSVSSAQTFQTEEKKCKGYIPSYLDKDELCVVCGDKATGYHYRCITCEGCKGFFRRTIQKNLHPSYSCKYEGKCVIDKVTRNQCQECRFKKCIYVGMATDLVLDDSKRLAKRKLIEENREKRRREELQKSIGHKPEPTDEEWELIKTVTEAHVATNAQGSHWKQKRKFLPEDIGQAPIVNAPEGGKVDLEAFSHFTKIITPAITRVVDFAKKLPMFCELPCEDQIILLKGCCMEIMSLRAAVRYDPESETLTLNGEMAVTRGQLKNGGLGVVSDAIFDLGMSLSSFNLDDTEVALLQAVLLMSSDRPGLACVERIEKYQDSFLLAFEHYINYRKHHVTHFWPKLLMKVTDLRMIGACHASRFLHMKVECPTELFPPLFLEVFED

Compound	activation [%]	outcome
CCCC(=O)Cl	-4.42	–
Clc1cccc(C(Cl)(Cl)Cl)n1	-21.1	–
COC1=CC(=O)OC(CCc2ccccc2)C1 (stereo not given)	-30	–
ClC1=C(Cl)C2(Cl)C3C4CC(C5OC45)C3C1(Cl)C2(Cl)Cl (stereo not given)	-21.3	–
CCCOC(=O)c1ccccc1C(=O)OCCC	–	inactive
N#Cc1c(Cl)cccc1Cl	9.24	–
CCC(=O)Nc1ccc(Cl)c(Cl)c1	-4.76	–
Clc1cc(Cl)c(-c2cc(Cl)c(Cl)cc2Cl)cc1Cl	-16.6	–
CC(COc1ccc(Oc2ccccc2)cc1)Oc1ccccn1 (stereo not given)	–	inactive
COc1ccc(C=O)cc1OC	–	inactive
Cc1ccccc1N	8.39	–
CCc1cccc(CC)c1N(COC)C(=O)CCl	-12.2	–
N#CCCCl	–	inactive
C=C(Cl)Cl	-31	–
CC(C)OC(=O)Nc1cccc(Cl)c1	6.06	–
CCNc1nc(Cl)nc(NC(C)C)n1	–	inactive
ClC(Cl)=C(Cl)C(Cl)=C(Cl)Cl	–	inactive
Oc1ccc(Cl)cc1Cl	–	inactive
O=NN(c1ccccc1)c1ccccc1	–	inactive
C=C(C)C#N	-1.57	–

Compound	activation [%]	outcome
CCS(=O)CCSP(=O)(OC)OC (stereo not given)	-3.17	–
NC(=S)Nc1ccccc1	–	inactive
CCN(CC)c1ccccc1	-1.31	–
Cc1ccc2ccccc2c1	-7.18	–
c1ccc(-c2ccccc2)cc1	–	inactive
Cc1ccc(O)c(C)c1	–	inactive
CCSC(=O)Cl	-16.7	–
C1CCC2CCCCC2C1 (stereo not given)	-5.22	–
Clc1nc(Cl)nc(Cl)n1	-1.13	–
[O-][Br+2]([O-])O	–	inactive
CC(C)(C)OO	–	inactive
CNC(=O)Oc1ccccc1OC(C)C	-13.9	–
Brc1ccc(Oc2cc(Br)c(Br)cc2Br)c(Br)c1	–	inactive
S=C=Nc1cccc2ccccc12	-15.8	–
Clc1ccc2ccccc2c1	-17.3	–
Brc1ccccc1	–	inactive
COP(=S)(OC)Oc1ccc([N+](=O)[O-])cc1	–	inactive
C=CC(=O)OCC	-37.9	–
COC(=O)NC(=S)Nc1ccccc1NC(=S)NC(=O)OC	–	inactive
O=[N+]([O-])c1ccc(Cl)c(Cl)c1	-15	–
